# Results as given in PubChem BioAssay (NCI).
# Compounds without any hit were thinned out: in the full panel of roughly 83,000, 20% have a hit.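 Plates (96-well) were seeded with cells, treated with compound at one concentration, and incubated for 48 hours before percent growth was determined.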 A number with no mark means an inactive call. Activity calls are given as the source filed them. The calls were made as follows: active = growth percent below 10; inactive = the rest.
# Experiments:
# Assay in all cases: NCI-60 one-dose screen, 48 h (100 = growth as untreated, 0 = no growth, -100 = all killed)
# Conditions in all cases: 10 µM unless noted
# NCI-H23 lung = tested on: NCI-H23 lung
# NCI-H226 lung = tested on: NCI-H226 lung
# NCI-H322M lung = tested on: NCI-H322M lung
# HOP-62 NSCLC = tested on: HOP-62 NSCLC
# NCI-H460 lung = tested on: NCI-H460 lung
# HOP-92 NSCLC = tested on: HOP-92 NSCLC
# NCI-H522 lung = tested on: NCI-H522 lung
# A549/ATCC NSCLC = tested on: A549/ATCC NSCLC
# 786-0 renal = tested on: 786-0 renal
# COLO 205 colon = tested on: COLO 205 colon
SMILES,growth (NCI-H23 lung),growth (NCI-H226 lung),growth (NCI-H322M lung),growth (HOP-62 NSCLC),growth (NCI-H460 lung),growth (HOP-92 NSCLC),growth (NCI-H522 lung),growth (A549/ATCC NSCLC),growth (786-0 renal),growth (COLO 205 colon)
Cc1cc(-c2cc(C)c(N)cc2C)c(C)cc1N,101%,103%,118%,93.1%,113%,45.9%,86.1%,107%,84.1%,99.2%
C#Cc1cccc(NC(=O)c2ccc(NC(=O)C=C)cc2)c1,99.1% [8.25 µM],88.1% [8.25 µM],84.4% [8.25 µM],95.2% [8.25 µM],94.5% [8.25 µM],90% [8.25 µM],45.4% [8.25 µM],69.6% [8.25 µM],56.5% [8.25 µM],115% [8.25 µM]
CC(C)C(=O)Nc1ccc(-c2nc(-c3cccc(OCCN4CCOCC4)c3)c(-c3ccnc(Br)c3)[nH]2)cc1,55.6%,76.4%,67.8%,55.2%,63.6%,61.3%,68.7%,63%,-19.3% (active),43.3%
Cc1nc(/N=C(\N)NC(=O)Nc2cccc(Cl)c2)sc1C,73.2%,90.2%,92%,71%,66%,89.5%,38.9%,70.1%,97.8%,67.3%
COc1cc(OCc2cccc(-c3ccc(C(O)c4nccs4)cc3)c2C)cc(OC)c1CNCCNC(C)=O (stereo not given),98.1%,96.2%,99.1%,108%,101%,81.8%,101%,96.3%,102%,104%
O=C(N/N=C/[C@H](O)[C@H](O)[C@H](O)CO)c1ccc(NC(=O)c2cccnc2)cc1,101%,105%,105%,97.5%,104%,103%,92.7%,99.8%,105%,112%
c1cc(NCCc2ccncc2)nc(-n2cnc3ccccc32)c1,95.3%,76.6%,81.4%,90.7%,79%,93%,78.8%,78.8%,92%,123%
CCN(CC)c1ccc(C2=NN(C(C)=O)C(c3cc(OC)c(OC)c(OC)c3)C2)cc1 (stereo not given),23.5%,9.31% (active),-3.75% (active),40.7%,13.4%,20.6%,-46.3% (active),17.1%,24%,-4.4% (active)
NCCOc1ncccc1/C=C1\c2ccccc2-c2ccc(C(F)F)cc21,42.3%,61.8%,98.8%,39.9%,9.8% (active),49.6%,79%,20.9%,56.4%,48.9%
COc1c(C2CC(=O)Nc3c2c(C)nn3-c2nc3ccccc3[nH]2)cc2c(c1OC)OCO2 (stereo not given),48.2%,75.8%,78.5%,43.4%,35.6%,70.9%,53.3%,35.8%,67.6%,84.1%
CNc1nc2c(s1)C(c1cccc(F)c1)CC(=O)N2 (stereo not given),100%,90.3%,99.1%,93.3%,106%,93.4%,87.4%,106%,97.4%,110%
CCN(CC)CCNc1nc2ccccc2c2c(=O)c3cc(Cl)ccc3sc12,79.7%,91.7%,87.5%,76.7%,8.93% (active),28.6%,63.9%,52.3%,74.5%,64.2%
COc1c(B(O)O)cc(F)cc1-c1nc2ccc3[nH]ncc3c2c2c1CCCC2,0.235% (active),8.89% (active),14.2%,16.1%,5.46% (active),19.7%,13.1%,15%,1.01% (active),-3.77% (active)
O=C(CCCCCCSc1nc(-c2ccccc2)cc(-c2ccccc2)n1)NO,27.6%,56%,45%,29.5%,24.4%,7.75% (active),-0.297% (active),27.4%,65%,25.7%
NCCCNc1nc2ccccc2c2c(=O)c3cc(F)cc(Cl)c3sc12,95.5%,88.9%,87.7%,92.6%,-74% (active),70.4%,92.9%,79.1%,86.3%,106%
NCCCNc1nc2ccccc2c2c(=O)c3cc(OC(F)(F)F)ccc3sc12,48.3%,85.7%,49.1%,51.6%,-76.6% (active),17.3%,-14.4% (active),-43.3% (active),57.5%,-52.7% (active)
Cc1[nH]c(C(=O)Nc2ccc(C(=O)NCCN)cc2OC(C)C)c(Cl)c1Cl,79.5%,93.5%,53.3%,59.9%,-55.2% (active),29.7%,-6.73% (active),47.3%,44%,-45.7% (active)
CCCCOc1ccc(/C=N/NC(N)=S)cc1,87.6%,68.9%,94.9%,116%,96.5%,68.2%,8.46% (active),91.4%,68.3%,85%
O=C(CSc1nccc(Nc2ccc(S(=O)(=O)Nc3nccs3)cc2)n1)c1ccc(C(F)(F)F)cc1,88.1%,89.2%,106%,113%,107%,90.8%,84.4%,99.6%,99.7%,112%
Cc1ccc(/C=C2\Oc3ccc(O)c(O)c3C2=O)cc1,36.6%,62.2%,58%,44.8%,43.4%,35.9%,13.6%,73.1%,52.5%,107%
